Data published in PubChem BioAssay (Tox21).
A number with no mark means an inactive call. Records with an inconclusive call do not appear. Where a call stands in place of a potency, no number is given. Calls of active or inactive are those of the source. Unless noted, calls come from the whole dose curve; as a rule, active = well fitted curve in the direction sought with a large enough effect in the repeat runs; inconclusive = weak or mixed curves; inactive = no such curve, though single readings can be large; an effect the other way counts as inactive or inconclusive.

Tests used:
[1] = molecular target: Progesterone receptor (Homo sapiens) (UniProt P06401); assay: qHTS assay to identify small molecule agonists of the progesterone receptor (PR) signaling pathway (AID 1346784; calls by dose curve; note: nearly all actives have a fitted effect of over 30% in size)
Progesterone receptor (Homo sapiens), sequence (P06401 whole entry, looked up): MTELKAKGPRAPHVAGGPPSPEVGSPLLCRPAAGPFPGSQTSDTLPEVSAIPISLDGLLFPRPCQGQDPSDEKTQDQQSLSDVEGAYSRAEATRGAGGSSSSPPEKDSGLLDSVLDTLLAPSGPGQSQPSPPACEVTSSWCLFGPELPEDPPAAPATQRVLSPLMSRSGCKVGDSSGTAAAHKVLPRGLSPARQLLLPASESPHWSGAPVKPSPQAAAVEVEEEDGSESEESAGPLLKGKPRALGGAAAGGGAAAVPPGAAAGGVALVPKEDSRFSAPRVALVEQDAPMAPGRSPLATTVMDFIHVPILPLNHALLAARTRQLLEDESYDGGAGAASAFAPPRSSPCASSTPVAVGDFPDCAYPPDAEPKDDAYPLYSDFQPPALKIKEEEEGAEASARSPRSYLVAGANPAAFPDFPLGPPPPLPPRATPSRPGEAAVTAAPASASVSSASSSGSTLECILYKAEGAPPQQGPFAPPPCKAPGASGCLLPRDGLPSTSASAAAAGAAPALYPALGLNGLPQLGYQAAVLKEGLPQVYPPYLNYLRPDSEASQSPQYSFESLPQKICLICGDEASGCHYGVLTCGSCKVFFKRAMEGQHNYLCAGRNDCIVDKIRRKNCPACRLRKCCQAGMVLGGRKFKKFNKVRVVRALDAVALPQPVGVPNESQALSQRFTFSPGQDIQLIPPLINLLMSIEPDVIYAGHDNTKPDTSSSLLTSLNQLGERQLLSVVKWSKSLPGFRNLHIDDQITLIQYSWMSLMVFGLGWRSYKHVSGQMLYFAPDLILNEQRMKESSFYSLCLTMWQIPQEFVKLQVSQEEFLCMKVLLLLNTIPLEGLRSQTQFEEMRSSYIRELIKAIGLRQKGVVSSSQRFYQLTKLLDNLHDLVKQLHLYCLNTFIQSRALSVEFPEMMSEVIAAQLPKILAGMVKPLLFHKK
Method in brief: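 PR-UAS-bla HEK 293T cells carrying a UAS-driven beta-lactamase reporter were seeded in medium with 2% charcoal-stripped FBS, preincubated 6 hr at 37C, then exposed to compounds in DMSO for 16 hr; agonism was read by LiveBLAzer B/G FRET fluorescence.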

[2] = molecular target: Progesterone receptor (Homo sapiens) (UniProt P06401); assay: qHTS assay to identify small molecule antagonists of the progesterone receptor (PR) signaling pathway (AID 1346795; active = well fitted inhibition curve with a large enough effect in the signal ratio in the repeat runs, not every such curve was filed as active; the % refers to the signal ratio; note: potency is the fitted concentration of half-maximal effect)
Method in brief: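 PR-UAS-bla HEK293T cells carrying a UAS-driven beta-lactamase reporter were plated in medium with 2% charcoal-stripped FBS and rested 6 hr at 37C. Compounds were added with 1 nM R5020 (final) for 16 hr, then FRET substrate loaded 2 hr at room temperature.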

[3] = qHTS assay to identify small molecule antagonists of the progesterone receptor (PR) signaling pathway - cell viability counter screen (AID 1346798); note: series mostly up to about 92 µM; nearly all actives have a fitted effect of over 50% in size
Method in brief: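 PR-UAS-bla HEK293T cells in medium with 2% charcoal-stripped FBS were treated with compounds plus R5020 for 16 hr at 37C. Cell viability was then read by CellTiter-Glo luminescence after 30 min at room temperature in the same wells.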

[4] = qHTS assay to identify small molecule agonists of the progesterone receptor (PR) signaling pathway - cell viability counter screen (AID 1346799; calls by dose curve; note: nearly all actives have a fitted effect of over 45% in size)
Method in brief: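 PR-UAS-bla HEK293T cells, 3,000 per well in medium with 2% charcoal-stripped FBS, were preincubated 6 hr at 37C, then exposed to compounds for 16 hr; viability was read as CellTiter-Glo luminescence after 30 min at room temperature.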

[5] = qHTS assay to identify small molecule antagonists of the TGF-beta/Smad signaling pathway - cell viability counter screen (AID 1346824); note: nearly all actives have a fitted effect of over 50% in size
Method in brief: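 SBE-bla HEK 293T cells were plated overnight at 37 C, then given compounds in DMSO plus TGF-beta1 (added as 0.25 ng/mL solution) for 5 hr. After the bla read, CellTiter-Glo was added to the same wells and luminescence read after 30 min at room temperature.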

[6] = qHTS assay to identify small molecule agonists of the TGF-beta/Smad signaling pathway - cell viability counter screen (AID 1346829); note: top concentration of the series differs between compounds; nearly all actives have a fitted effect of over 45% in size
Method in brief: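 Luminescence from CellTiter-Glo, read after a 30 min room-temperature incubation, gives cell viability of SBE-bla HEK 293T cells treated 5 hr with compounds at 37 C.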

[7] = qHTS assay to identify small molecule agonists of the TGF-beta/Smad signaling pathway (AID 1346859; active = well fitted activation curve with a large enough effect in the signal ratio in the repeat runs, not every such curve was filed as active; the % refers to the signal ratio; note: series mostly up to about 77 µM)
Method in brief: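 HEK 293T cells stably carrying a beta-lactamase reporter driven by the Smad binding element were seeded overnight, exposed to DMSO-dissolved compounds for 5 hr at 37 C, 5% CO2, then loaded with FRET substrate for 2 hr at room temperature.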

[8] = molecular target: Thyrotropin-releasing hormone receptor (Homo sapiens) (UniProt P34981); assay: qHTS assay to identify small molecule antagonists of the thyrotropin-releasing hormone receptor (TRHR) signaling pathway (AID 1346877; active = well fitted inhibition curve with a large enough effect in the repeat runs, not every such curve was filed as active; note: series mostly up to about 51 µM)
Thyrotropin-releasing hormone receptor (Homo sapiens), sequence (P34981 whole entry, looked up): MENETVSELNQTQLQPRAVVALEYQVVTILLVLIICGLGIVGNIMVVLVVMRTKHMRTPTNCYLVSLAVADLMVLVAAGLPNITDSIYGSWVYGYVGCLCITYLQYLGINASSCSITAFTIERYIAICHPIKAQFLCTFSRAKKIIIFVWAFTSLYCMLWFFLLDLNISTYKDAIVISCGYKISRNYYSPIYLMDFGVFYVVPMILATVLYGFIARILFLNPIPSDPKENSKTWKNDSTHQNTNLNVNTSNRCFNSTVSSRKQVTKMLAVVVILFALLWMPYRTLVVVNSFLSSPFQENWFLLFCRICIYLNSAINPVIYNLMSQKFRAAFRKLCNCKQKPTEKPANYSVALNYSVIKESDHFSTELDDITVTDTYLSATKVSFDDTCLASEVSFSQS
Method in brief: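 HEK293/TRHR cells, 18 h, 37 °C; Ca2+ dye 2 h; cpd 5 min RT; TRH 1 nM final; fluorescence read 3 min, 1 s intervals; 15 concs, triplicate.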

[9] = molecular target: Thyrotropin-releasing hormone receptor (Homo sapiens) (UniProt P34981); assay: qHTS assay to identify small molecule agonists of the thyrotropin-releasing hormone receptor (TRHR) signaling pathway (AID 1346891; calls by dose curve; note: series mostly up to about 58 µM)
Method in brief: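 TRHR-expressing HEK293 cells were plated 18 h at 37 °C/5% CO2, loaded with calcium dye 2 h at 37 °C, then given compound in DMSO; fluorescence was read kinetically for 3 min at 1 s intervals.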

[10] = Human pregnane X receptor (PXR) small molecule agonists, qHTS cell viability counter screen (AID 1346977); note: nearly all actives have a fitted effect of over 50% in size; note: potency is the fitted concentration of half-maximal effect
Method in brief: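 PXR-Luc HepG2 cells in medium with 5% charcoal-stripped FBS were pre-incubated 5hr, then exposed to compounds for 24hr at 37C. Viability was read in the same wells by CellTiter-Fluor fluorescence, reagent added after 23hr with a 1hr incubation.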

[11] = Caspase-3/7 induction in HepG2 cells by small molecules, qHTS assay (AID 1346978); note: nearly all actives have a fitted effect of over 15% in size
Method in brief: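 Wild-type HepG2 cells (2,000/well) were settled 5 h at 37 C, 5% CO2, then exposed to compounds in DMSO for 17 h. Caspase-3/7 activity was read by luminescence 30 min after adding Caspase-Glo 3/7 reagent at room temperature.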

[12] = Caspase-3/7 induction in CHO-K1 cells by small molecules, qHTS assay (AID 1346980); note: nearly all actives have a fitted effect of over 15% in size
Method in brief: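 Wild-type cells were seeded at 1,500 per well and settled 5 hr at 37 C, 5% CO2, then exposed to DMSO-dissolved compounds for 17 hr. Caspase-Glo 3/7 reagent was added, and luminescence was read after 30min at room temperature.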

[13] = Caspase-3/7 induction in HepG2 cells by small molecules, qHTS cell viability counter screen (AID 1346981); note: nearly all actives have a fitted effect of over 30% in size; note: potency is the fitted concentration of half-maximal effect
Method in brief: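 Fluorescence read-out of live-cell protease activity (CellTiter-Fluor) after 1 hr with reagent. This was measured in the same wells as the caspase-3/7 luminescence, on HepG2 cells exposed to DMSO-dissolved compounds for 16 hr at 37 C.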

[14] = molecular target: Nuclear receptor subfamily 1 group I member 2 (Homo sapiens) (UniProt O75469); assay: Human pregnane X receptor (PXR) small molecule agonists, qHTS assay (AID 1346982); note: nearly all actives have a fitted effect of over 35% in size; note: potency is the fitted concentration of half-maximal effect
Nuclear receptor subfamily 1 group I member 2 (Homo sapiens), sequence (O75469 whole entry, looked up): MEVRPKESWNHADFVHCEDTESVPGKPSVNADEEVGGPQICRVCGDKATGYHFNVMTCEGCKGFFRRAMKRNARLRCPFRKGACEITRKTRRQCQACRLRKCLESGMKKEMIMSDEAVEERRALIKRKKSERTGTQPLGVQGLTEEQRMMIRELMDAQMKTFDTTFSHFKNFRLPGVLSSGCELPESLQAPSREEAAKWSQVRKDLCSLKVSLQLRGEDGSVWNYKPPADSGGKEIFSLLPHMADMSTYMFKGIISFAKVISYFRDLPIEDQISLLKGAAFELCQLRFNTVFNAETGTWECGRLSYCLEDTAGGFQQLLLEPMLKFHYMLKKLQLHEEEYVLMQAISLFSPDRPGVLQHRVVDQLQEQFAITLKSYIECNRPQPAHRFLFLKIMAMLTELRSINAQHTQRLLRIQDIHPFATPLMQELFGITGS
Method in brief: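 HepG2 PXR-Luc reporter line, 5% charcoal-stripped FBS; 5 hr pre-incubation, compound (DMSO) 24 hr at 37 C/5% CO2; ONE-Glo 30 min RT; luminescence read-out.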

[15] = molecular target: Cytochrome P450 2D6 (Homo sapiens) (UniProt P10635); assay: Cytochrome P450 Family 2 Subfamily D Member 6 (CYP2D6) small molecule antagonists: luciferase reporter qHTS assay (AID 1671196); note: nearly all actives have a fitted effect of over 50% in size; note: potency is the fitted concentration of half-maximal effect
Cytochrome P450 2D6 (Homo sapiens), sequence (P10635 whole entry, looked up): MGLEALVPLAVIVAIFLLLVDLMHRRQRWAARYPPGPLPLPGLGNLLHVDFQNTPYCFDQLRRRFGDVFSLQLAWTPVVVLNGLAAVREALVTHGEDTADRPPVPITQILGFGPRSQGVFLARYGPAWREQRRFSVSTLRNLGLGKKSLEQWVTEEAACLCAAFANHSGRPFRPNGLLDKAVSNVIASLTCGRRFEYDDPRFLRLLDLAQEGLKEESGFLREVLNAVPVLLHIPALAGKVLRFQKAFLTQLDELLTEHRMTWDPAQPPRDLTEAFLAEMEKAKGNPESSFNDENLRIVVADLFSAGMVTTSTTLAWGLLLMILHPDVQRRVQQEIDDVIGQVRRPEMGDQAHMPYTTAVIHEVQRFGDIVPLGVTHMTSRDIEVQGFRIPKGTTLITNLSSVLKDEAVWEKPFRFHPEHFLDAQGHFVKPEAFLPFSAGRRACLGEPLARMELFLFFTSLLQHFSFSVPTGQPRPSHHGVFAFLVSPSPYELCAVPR
Method in brief: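 Luminogenic proluciferin substrate, CYP2D6 enzyme; 10 min RT preincubation with compound, NADPH regeneration system added, 1 h RT. Stop/detection reagent, 20 min RT, luminescence read (RLU). Signal proportional to CYP activity.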

[16] = molecular target: Nuclear receptor subfamily 1 group I member 2 (Homo sapiens) (UniProt O75469); assay: CYP3A4 induction through human pregnane X receptor (PXR) by small molecules, qHTS assay (AID 1346984); note: nearly all actives have a fitted effect of over 40% in size
Method in brief: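 HepG2-derived DPX-2 line carrying PXR plus a CYP3A4-promoter luciferase reporter; cells plated 5 hr, compound-exposed 24 hr at 37C. CYP3A4 activity probed with 3uM (final) Luciferin-IPA for 3hr, then luciferase read after One-Glo.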

[17] = molecular target: Nuclear receptor subfamily 1 group I member 2 (Homo sapiens) (UniProt O75469); assay: Human pregnane X receptor (PXR) activation by small molecules, qHTS assay (AID 1346985); note: nearly all actives have a fitted effect of over 40% in size
Method in brief: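 DPX-2 cells (HepG2 co-transfected with a PXR response element and a CYP3A4-promoter luciferase construct) were seeded at 2,000 per well, rested 5 hr at 37C, then exposed to DMSO-dissolved compounds for 24 hr. Activation was read as luciferase luminescence.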

[18] = molecular target: Cytochrome P450 2C19 (Homo sapiens) (UniProt P33261); assay: Cytochrome P450 Family 2 Subfamily C Member 19 (CYP2C19) small molecule antagonists: luciferase reporter qHTS assay (AID 1671197); note: nearly all actives have a fitted effect of over 65% in size; note: potency is the fitted concentration of half-maximal effect
Cytochrome P450 2C19 (Homo sapiens), sequence (P33261 whole entry, looked up): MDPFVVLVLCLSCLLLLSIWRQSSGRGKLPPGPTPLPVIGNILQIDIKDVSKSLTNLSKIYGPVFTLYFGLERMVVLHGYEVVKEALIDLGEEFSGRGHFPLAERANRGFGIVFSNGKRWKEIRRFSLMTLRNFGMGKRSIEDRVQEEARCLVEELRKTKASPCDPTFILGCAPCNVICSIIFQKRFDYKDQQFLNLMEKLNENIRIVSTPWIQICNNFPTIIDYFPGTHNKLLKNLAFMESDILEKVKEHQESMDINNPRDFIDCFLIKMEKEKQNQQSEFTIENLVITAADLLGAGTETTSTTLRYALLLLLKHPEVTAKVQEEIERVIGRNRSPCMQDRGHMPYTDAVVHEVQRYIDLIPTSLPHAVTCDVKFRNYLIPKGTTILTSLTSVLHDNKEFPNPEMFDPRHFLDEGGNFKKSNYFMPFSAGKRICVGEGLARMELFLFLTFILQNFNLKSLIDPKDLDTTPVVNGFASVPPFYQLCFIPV
Method in brief: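 CYP2C19 P450-Glo, 1536-well qHTS. Cpd + enzyme/proluciferin substrate 10 min RT; + NADPH regen, 37C 1 h; stop with luciferin detection reagent, 20 min RT, luminescence (RLU). Pos ctrl ketoconazole.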

[19] = Caspase-3/7 induction in CHO-K1 cells by small molecules, qHTS cell viability counter screen (AID 1346979); note: nearly all actives have a fitted effect of over 35% in size; note: potency is the fitted concentration of half-maximal effect
Method in brief: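 Wild-type CHO-K1 cells were seeded at 1,500 per well, rested 5hr at 37 C, then exposed to compounds in DMSO. After 16hr, CellTiter-Fluor reagent was added and fluorescence read 1hr later as the viability measure.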

| Compound | Potency [1] | Potency [2] | Potency [3] | Potency [4] | Potency [5] | Potency [6] | Potency [7] | Potency [8] | outcome [9] | Potency [10] | Potency [11] | Potency [12] | Potency [13] | Potency [14] | Potency [15] | Potency [16] | Potency [17] | Potency [18] | Potency [19] |
| --- | --- | --- | --- | --- | --- | --- | --- | --- | --- | --- | --- | --- | --- | --- | --- | --- | --- | --- | --- |
| OC1CCCc2ccccc21 (stereo unspecified) | inactive | inactive | inactive | inactive | inactive | inactive | inactive | inactive | inactive | inactive | inactive | inactive | inactive | inactive | inactive |  |  |  |  |
| CN(C)C(=O)COC(=O)Cc1ccc(OC(=O)c2ccc(N=C(N)N)cc2)cc1 | inactive | inactive | inactive | inactive | inactive | inactive | inactive | inactive | inactive | inactive | inactive | inactive | inactive | inactive | inactive | inactive | inactive | inactive |  |
| C/C=C/C=C/COC(=O)C(C)C | inactive | inactive | inactive | inactive | inactive | inactive | inactive | inactive | inactive | 68.6 µM (active) | inactive | inactive |  | 43.3 µM (active) | inactive |  |  |  | 54.5 µM (active) |
| CC(CO)Oc1ccccc1 (stereo unspecified) | inactive | inactive | inactive | inactive | inactive | inactive | inactive | inactive | inactive | inactive | inactive | inactive | inactive | inactive | 41.2 µM (active) |  |  | 36.7 µM (active) | inactive |
| COc1cc(/C=C/c2ccccc2)oc(=O)c1 | inactive | inactive | inactive | inactive | inactive | inactive | inactive | inactive | inactive | inactive | inactive | inactive | inactive | 7.96 µM (active) | inactive |  |  | 10.4 µM (active) | inactive |
| COc1cccc(OC)c1C(=O)O | inactive | inactive | inactive | inactive | inactive | inactive | inactive | inactive | inactive | inactive | inactive |  | inactive | inactive | inactive |  |  | inactive | inactive |
| O=C(O)Cc1ccccc1Nc1c(Cl)cccc1Cl | inactive | inactive | inactive | inactive | inactive | inactive | inactive | inactive | inactive | inactive | inactive | inactive | inactive | inactive | inactive |  |  |  |  |
| O=C(O)c1cc(=O)c2ccccc2o1 | inactive | inactive | inactive | inactive | inactive | inactive | inactive | inactive | inactive | inactive | inactive | inactive |  | inactive | inactive | inactive | inactive |  | inactive |
| Nc1ccc(NCCO)c([N+](=O)[O-])c1 | inactive | inactive | inactive | inactive | inactive | inactive | inactive | inactive | inactive | 48.6 µM (active) | inactive | inactive | 48.6 µM (active) | inactive | 35.6 µM (active) |  |  | 79.6 µM (active) |  |
| CCC(CC)C(C)CCOC(C)=O (stereo unspecified) | inactive | inactive | inactive | inactive | inactive | inactive | inactive | inactive | inactive | inactive | inactive | inactive | inactive | inactive | inactive |  |  |  | inactive |
| CCCC(=O)OC(C)(C)Cc1ccccc1 | inactive | inactive | inactive | inactive | inactive | inactive | inactive | inactive | inactive | inactive | inactive | inactive | inactive |  |  |  |  |  | inactive |
| CNc1ccc([N+](=O)[O-])cc1 | inactive | 54.6 µM (active) | inactive | inactive | inactive | inactive | inactive | inactive | inactive | 43.4 µM (active) | inactive | inactive | 30.7 µM (active) | 54.6 µM (active) |  |  |  | 35.7 µM (active) | 48.7 µM (active) |
| CCCCCC/C=C\CCCCCCCC(=O)O | inactive | inactive | inactive | inactive | inactive | inactive | inactive | inactive | inactive | inactive | inactive | inactive | inactive | inactive | inactive |  |  | 50.2 µM (active) |  |
| Cc1ccc(-c2ccccc2)cc1 | inactive | inactive | inactive | inactive | inactive | inactive | inactive | inactive | inactive | inactive | inactive | inactive | inactive | inactive | inactive |  |  | inactive | inactive |
| Cc1cccc2cccnc12 | inactive | inactive | inactive | inactive | inactive | inactive | inactive | inactive | inactive | inactive | inactive | inactive |  | inactive | inactive |  |  | 70.5 µM (active) | inactive |
| COc1ccc(NC(=O)CC(C)=O)cc1 | inactive | inactive | inactive | inactive | inactive | inactive | inactive | inactive | inactive | inactive | inactive | inactive | inactive | inactive | inactive |  |  |  |  |
